From PubChem BioAssay AID1220 (Sanford-Burnham Center for Chemical Genomics, 2008) come the findings set out here.

In all, about 190,000 compounds went through this assay and about 1,300 (0.68%) were called active. For the sample, actives were picked, then their nearest neighbours and some compounds at random. Unmarked numbers belong to inactive results. Rule as the data show it: active = inhibition above about 50%; inactive = the rest.

As usually defined, the inhibition is the relative decrease from the control value, in per cent.

This assay deals with Mannose-6-phosphate isomerase (Homo sapiens) (UniProt P34949). Description: MPI inhibition at elevated mannose 6-phosphate – biochemical, fluorescence intensity, high mannose 6-phosphate, primary screen (AID 1220). The settings on record: recombinant PMI enzyme, coupled fluorescence intensity; at 20 µM; stronger effect = higher value.
Mannose-6-phosphate isomerase (Homo sapiens), sequence (P34949 whole entry, looked up): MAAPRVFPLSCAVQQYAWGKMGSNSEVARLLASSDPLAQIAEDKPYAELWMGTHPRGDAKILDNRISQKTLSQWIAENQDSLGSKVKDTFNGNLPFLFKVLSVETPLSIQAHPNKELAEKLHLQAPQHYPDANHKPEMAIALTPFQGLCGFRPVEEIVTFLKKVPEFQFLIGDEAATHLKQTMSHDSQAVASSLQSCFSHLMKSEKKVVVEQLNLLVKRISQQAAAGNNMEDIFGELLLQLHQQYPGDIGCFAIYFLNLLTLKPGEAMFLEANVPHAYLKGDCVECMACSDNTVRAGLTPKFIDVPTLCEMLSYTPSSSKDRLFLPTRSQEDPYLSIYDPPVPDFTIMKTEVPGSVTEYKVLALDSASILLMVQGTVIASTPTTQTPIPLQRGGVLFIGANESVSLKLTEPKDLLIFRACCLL
Regarding `O=C(CN1CCN(c2ccccc2)CC1)Nc1ccc2c(c1)OCCO2`, the inhibition is -3.7%. As to `CN1CCN(C(=O)C2=C[C@H](C(C)(C)C)C[C@H](OCCCCO)O2)CC1`, the inhibition was 0.2%. Under `Cc1ccc(-c2ccc(/C=N/N3C(=O)C4C5C=CC(CC5)C4C3=O)o2)c([N+](=O)[O-])c1` (centres undefined) stands 33.2%. As to `CCS(=O)(=O)c1ccc2oc(=O)c(/C=C(\O)c3ccc(Cl)cc3)nc2c1`, the inhibition was 17.4%.

`COCCn1c(N)c(S(=O)(=O)c2cccs2)c2nc3ccccc3nc21`: the inhibition was 4.3%.

In the case of `O=C(NC1CCCCC1)c1cc(Cl)nc2ccccc12`, the inhibition was 1.4%. In the case of `O=[N+]([O-])c1cc(CN2CCN(c3ccccc3)CC2)c(O)c2ncccc12` it was 35.7%. Under `CCC(=O)NC1=C(NC(C)c2ccccc2)C(=O)c2ccccc2C1=O` (centres undefined) stands -10.2%. Under `Cc1ccccc1NC(=S)Nc1ccc2cn[nH]c2c1` stands 61.3% (active). With `N#CC1=C(N)Oc2cc(O)ccc2C1c1ccccc1` (centres undefined), the inhibition is 7.4%.

Consider `C/C(=C\C(=S)Nc1ccccc1)Nc1ccccc1`, for which the inhibition was -1.1%. Under `CCc1ccc(Nc2nnc(SCC(=O)Nc3sccc3C(N)=O)s2)cc1` stands 11.1%; under `C=CCNc1nc(-c2c(C)nc3sccn23)cs1`, 55.2% (active); under `CCOC(=O)c1cc2c(ccn2C)n1CC(=O)N(C)C`, 44.7%. Take `Cc1ccccc1Cn1nnc(-c2ccc3c(c2)OCO3)n1`: the inhibition was 12.9%. Under `Cc1ccc(S(=O)(=O)c2nc(-c3ccco3)oc2SCC(=O)NCC2CCCO2)cc1` (centres undefined) stands 18.4%. Under `N#Cc1cccc(N=Cc2c(O)ccc3ccccc23)c1` stands 64.6% (active); under `CCN1CCN(C(=O)Nc2ccc(OC)cc2OC)CC1`, 34.3%. With `Cc1ccc2cccc(N=Cc3c(C)[nH]n(-c4ccccc4)c3=O)c2n1`, the inhibition was -9.8%. With `O=C(CCN1C(=O)C2C3C=CC(C4CC34)C2C1=O)Oc1ccccc1` (centres undefined), the inhibition was -3.5%. In the case of `CC1CCc2c(sc(NC(=O)CSc3nnc(-c4ccccc4)o3)c2C#N)C1` (centres undefined) it was 57.2% (active); in that of `COC(=O)c1c(N)n(-c2ccc(N3CCOCC3)cc2)c2nc3ccccc3nc12`, 20%. In the case of `CC(C)OC(=O)c1cc2ccccc2[nH]1` it was 7.4%; in that of `CCC1CCCCN1C(=S)Nc1cccc(S(=O)(=O)N(C)C)c1` (centres undefined), -6.4%. For `O=C(Nc1ccc2oc(-c3ccc(F)cc3)nc2c1)c1ccccc1F`, the inhibition was 1%.

Take `CCC(=O)NC(c1ccccc1OC)c1ccc2cccnc2c1O` (centres undefined): the inhibition is 50.2% (active). In the case of `O=C1CC(=O)N(CCNc2ncc(C(F)(F)F)cc2Cl)C(=O)N1` it was 2.4%; in that of `CCOC(=O)c1cccc(NC(=O)CN(c2ccc(OC)cc2)S(=O)(=O)c2c(C)noc2C)c1`, 19.2%; in that of `C(=N\Nc1ccccn1)/c1ccc(N2CCOCC2)cc1`, 23.5%. Consider `Cc1ccc(C=Nc2cccnc2N)cc1`, for which the inhibition is 63.2% (active). Under `COCCCNc1ncnc2c1[nH]c1ccccc12` stands 16.1%; under `Brc1ccc(C2=Nc3cccc4cccc(c34)N2)o1`, 12.1%. Under `Cc1ccc(Nc2ncnc3sc(C)c(C)c23)cc1` stands 12.1%. Under `CN(C)S(=O)(=O)c1cccc2c1C(=O)c1ccccc1C2=O` stands 21%; under `CCOC(=O)c1c(OCC)[nH]c2ccc(O)cc12`, -2.7%. For `CSc1nsc(/C=C/Nc2ccc(O)cc2C)c1C#N`, the inhibition is 65.8% (active).

For the compound `O=[N+]([O-])c1ccc(COc2cccc(CNc3ccc(Br)cc3)c2)cc1`, the inhibition was 19.9%. Under `CCN1C(=O)/C(=C2/C=CC=CN2C)SC1=S` stands 9.3%; under `O=C(NC1CC1)C1=C[C@H](c2csc3ccccc23)C[C@H](OCCCCO)O1`, 1.4%; under `Cc1ccc(Nc2c([N+](=O)[O-])ccc3c2=NC2(CCCCC2)N=3)cc1`, 50.8% (active).

`Oc1c(Cl)cc(Cl)cc1C=Nc1ccc2c(c1)OCCO2`: the inhibition is 25%. In the case of `Cc1c(NC(=O)CN2CCN(c3ccc(F)cc3)CC2)c(=O)n(-c2ccccc2)n1C` it was 5.8%.

Turning to `COc1ccc(NC(=O)c2cc(Br)c(Br)s2)cn1`, the inhibition is 53.2% (active). Under `O=C(Cn1cnc2ccccc2c1=O)NCc1cccs1` stands 36.2%; under `Cc1cccc(-n2nnc3c(=O)n(CC(=O)Nc4cc(C)on4)cnc32)c1`, -4.2%; under `Cc1c(N=Cc2ccc(O)c(Br)c2)cccc1[N+](=O)[O-]`, 12.1%. In the case of `CNCC(C)COc1ccccc1OCc1ccccc1` (centres undefined) it was -5.2%. Under `Fc1cc(F)cc(NC(=S)N2CCC(c3ccccc3)C2)c1` (centres undefined) stands -2.1%; under `O=[N+]([O-])c1cc(Cc2ccccc2)cc(C=Nc2ccc(N3CCOCC3)cc2)c1O`, 38.7%.

In the case of `COc1ccc(CNC(=S)Nc2ccc(OC)cc2)cc1`, the inhibition was 7.4%. In the case of `COc1cccc(CN2CCNC(=O)C2CC(=O)NCCn2ccc3ccccc32)c1OC` (centres undefined) it was 51.1% (active); in that of `CCc1ccc(O)c(N=Cc2cccc(C)c2O)c1`, 17.4%; in that of `CCC(C)(C(=O)NC1CCCC1)N(Cc1cccs1)C(C)=O` (centres undefined), 0.2%. In the case of `O=c1c2ccccc2sn1-c1ccccc1` it was 62.8% (active); in that of `C=CCOC(=O)C1=C[C@@H](c2ccc3c(c2)OCO3)C[C@@H](OCc2ccc(CO)cc2)O1`, 20%.

As for `CCN1CCN(c2cc(C)c3cc(NC(=S)NCCCN4CCc5ccccc5C4)ccc3n2)CC1`, the inhibition was 27.2%. Under `c1cc2c3c(cccc3c1)C(N1CCCCC1)=N2` stands 58.7% (active); under `COc1ccc(-n2c(C)cc(/C=C/c3nc(O)c([N+](=O)[O-])c(=O)[nH]3)c2C)cc1`, 1.6%. As for `CC(=O)NC(=S)Nc1ccc([N+](=O)[O-])cc1C`, the inhibition is -6%. Take `Cc1nc(-c2ccccc2)nc2[nH]c(C(C)C)cc(=O)c12`: the inhibition was 16.9%. In the case of `COc1ccc(NC(=S)Nc2ccc(OC(F)F)cc2)cn1` it was 58.2% (active); in that of `O=C(NC(=S)Nc1cc(C(F)(F)F)ccc1N1CCOCC1)c1sc2ccccc2c1Cl`, 2.7%. Under `COC(=O)Nc1cccn(Cc2c(Cl)cccc2Cl)c1=O` stands 58.7% (active); under `COc1cc2c(cc1NC(=O)CSc1cccc[n+]1[O-])oc1ccccc12`, -6.2%; under `COCCn1c(SCc2cccnc2)nnc1-c1ccco1`, -18.7%.

In the case of `Oc1c(C(Nc2ccccn2)c2cccnc2)cc(Cl)c2cccnc12` (centres undefined), the inhibition is 43.5%.

For the compound `CN1C(=O)c2cccc3c(Cl)ccc(c23)C1=O`, the inhibition was -5.2%.

Consider `COc1ccc(OCC(=O)NC(CC(=O)O)c2ccc(OC)c(OC)c2)cc1` (centres undefined), for which the inhibition was -11.4%.

For the compound `O=c1cc(O)c2sc(Nc3ccc(F)c(Cl)c3)nc2[nH]1`, the inhibition is 57.5% (active). In the case of `Cc1onc(-c2ccccc2Cl)c1C(=O)N1CCOC12CCCCC2`, the inhibition is -6.1%.

Take `O=C(N/N=C/c1c(O)ccc2ccccc12)c1cccc(C(F)(F)F)c1`: the inhibition was 8.4%. `CNc1ccc(Br)cc(C(=O)/C=C/c2cccc(Cl)c2Cl)c1=O`: the inhibition was 24.7%. Under `CCCCn1c2nc3ccccc3nc2c2c(=N)oc(C)nc21` stands 30.1%. In the case of `COc1ccc2c(c1)Cc1sc(NC(=O)c3ccccc3)nc1-2` it was -13.1%; in that of `c1cncc(-c2cccnc2)c1`, -2.8%; in that of `Nc1nc(-c2ccc(Cl)cc2)c(S(=O)(=O)c2ccccc2)s1`, -1.5%. For `Oc1ccc(N=Cc2ccc(OCc3ccccc3)cc2)cc1`, the inhibition is 58.5% (active). Under `COc1ccccc1NC(=O)NS(=O)(=O)c1ccc(C)cc1` stands 1.2%. In the case of `Cc1cc(N2CCN(c3ccc([N+](=O)[O-])c4cccnc34)CC2)c2ccccc2n1` it was 46.7%; in that of `CN(C)c1cccc2c1C(=O)c1ccccc1C2=O`, 55.7% (active); in that of `CCn1ncc([C@@H]2C[C@H]3CN(Cc4ccccc4C)C(=O)[C@]34CCCN24)c1C`, 25.8%. Under `Nc1cc(OCC(F)(F)F)cc([N+](=O)[O-])c1` stands -2.2%; under `O=C1C2C3C=CC(CC3)C2C(=O)N1/N=C/c1ccccc1O` (centres undefined), -0.9%.

For `CCOc1cc(N2CCOCC2)c(OCC)cc1NC(=O)CCC1CCCC1`, the inhibition was 17.2%. Under `CCn1cnc2cc(NCc3nc4ccccc4n3C)ccc21` stands 14.9%. In the case of `Cc1[nH]c2c(C)cccc2c1CCNC(=O)c1ccc2c(c1[N+](=O)[O-])C(=O)c1ccccc1C2=O` it was 55.5% (active). In the case of `COc1ccc(NC(=O)CSc2nc(N)c3cc4c(nc3n2)CCCC4)c(OC)c1` it was -6.7%; in that of `Cc1cccc(NC(=O)CS(=O)(=O)c2cn(C)c3ccccc23)c1`, 17.7%; in that of `CCN(CCn1cccn1)C(=O)CCc1nnc(-c2ccc3c(c2)OCO3)o1`, 5.8%.

Take `O=c1cc(Nc2ccc3c(c2)OCCO3)[nH]c(=O)n1-c1ccc(Br)cc1`: the inhibition was 57.5% (active). In the case of `CN(C)C=Nc1ccc2nn(-c3ccccc3)nc2c1` it was 60.2% (active). In the case of `CC1(C)CC(=O)C(N=Nc2cc(Cl)c(Cl)c(Cl)c2)=C(O)C1` it was -3.4%; in that of `c1ccc(NC2=Nc3cccc4cccc2c34)cc1`, 9.8%; in that of `COc1ccc(C(CNC(=O)Cc2ccccc2F)N2CCCCC2)cc1` (centres undefined), -1.6%.
